Source: PubChem BioAssay AID493191 (Broad Institute, 2011)
Hit rate of the full screen: of about 1,300 compounds, about 330 (25%) were called active. No rule for the calls is given here. These entries were drawn from the full list. Results with a measured potency or affinity are listed apart.

Test: MALME3 melanoma cell viability loss, dose response, orthogonal assay for MITF inhibitor project, CellTiter-Glo, cherry-picked (AID 493191)
Conditions: CellTiter-Glo luminescence, 24 h; series mostly up to 35 µM

Row | SMILES | outcome
1 | COc1cc(-c2nnc(-c3ccco3)o2)ccc1OCc1ccccc1 | inactive
2 | COc1ccc(-c2nc3n(c2C)Cc2ccccc2-3)cc1 | inactive
3 | COc1ccc(-c2nc(-c3ccccc3OC)no2)cc1OC | inactive
4 | Cn1nnnc1Sc1ncnc2scc(-c3ccc[nH]3)c12 | inactive
5 | S=c1[nH]nc(-c2ccco2)n1/N=C/C(Cl)=C/c1ccccc1 | inactive
6 | O=C(Nc1ccc(-c2nc3ncccc3o2)cc1)c1ccc([N+](=O)[O-])o1 | inactive
7 | Oc1cc(NCc2cccnc2)ccc1-c1nc2ccccc2o1 | inactive
8 | O=C(Nc1ccccc1Cl)c1cc(=O)c2ccccc2o1 | inactive
9 | Cc1ccc2nc(-c3cccnc3)oc2c1 | inactive
10 | CC(=NNC(=S)N1CCN(c2ccccn2)CC1)c1nccs1 | inactive
11 | Oc1c(Cl)cc(Cl)cc1/C=N/Nc1ncc(Br)cn1 | inactive
12 | CC(C)(C)C1CCC(OC(=O)CN2CCCCC2)CC1 (stereo not given) | inactive
13 | Cc1ccc(NC(=O)Nc2ccccc2)nc1 | inactive
14 | COc1cc(C2C(C#N)=C(N)Oc3cc(N(C)C)ccc32)cc2c1OCO2 (stereo not given) | inactive
15 | Cc1ccc(/C=c2/sc3n(c2=O)CCCN=3)o1 | inactive
16 | O=C(Cn1cc(/C=C\[N+](=O)[O-])c2ccccc21)Nc1ccccc1 | inactive
17 | Cc1cc(/C=C2\Sc3ccccc3N2C)cc(C)[n+]1CC1CCCO1 (stereo not given) | inactive
18 | O=C(O)c1cccc(COc2ccccc2Cl)c1 | inactive
19 | COc1cc(C(=O)N/N=C(\c2ccccc2)c2ccccn2)cc(OC)c1OC | inactive
20 | Cc1ccc2c(c1)COc1c3ccc(C(=O)O)cc3nn1-2 | inactive
21 | COc1cc(/C=N/NS(=O)(=O)c2ccc3ccccc3c2)ccc1OCc1ccc(C(=O)O)cc1 | inactive
22 | COc1cc(/C=N/NS(=O)(=O)c2ccc(C)cc2)ccc1OCc1cccc(C(=O)O)c1 | inactive
23 | CCOc1cc(/C=C2/NC(=S)NC2=O)ccc1OCc1ccc([N+](=O)[O-])cc1 | inactive
24 | CCOc1cc(/C=N/Nc2cccc(C(=O)O)c2)ccc1OC(=O)c1ccccc1 | inactive
25 | Cc1cc(/C(N)=N/OC(=O)c2ccc(Cl)cc2)no1 | inactive

Row | SMILES | outcome
26 | CCCCN=C(C)c1c(O)c2ccccc2oc1=O | inactive
27 | CC(C)(C)c1ccc(/C=N/Nc2ccc(C(=O)O)cc2)cc1 | inactive
28 | Cc1ccc(/C=N/Nc2ccc(C(=O)O)cc2)s1 | inactive
29 | Cc1csc(NC(=O)Cc2c(F)cccc2Cl)n1 | inactive
30 | Cc1cc(C)n(CCC(=O)N/N=C/c2c(O)ccc3ccccc23)n1 | inactive
31 | Cc1ccc(-n2[nH]c(=O)c(-c3ccccn3)c2C)cc1 | inactive
32 | Cc1cccc(N(O)C(=O)Nc2cccc(Cl)c2)c1 | inactive
33 | Cn1c(COc2ccccc2)nc2ccccc21 | inactive
34 | COc1ccc(NCc2nc3ccccc3n2C)cc1 | inactive
35 | CCOC(=O)/C=c1\s/c(=C\c2ccc3cc(OC)ccc3c2)c(=O)n1CC(=O)NCC1CCCO1 (stereo not given) | inactive
36 | O=C(COC(=O)CCN1C(=O)/C(=C\C=C\c2ccccc2)SC1=S)Nc1cc(F)ccc1F | inactive
37 | O=C(Nc1ccccn1)c1ccc(Br)s1 | inactive
38 | N=c1n(CC(=O)c2ccc(Br)cc2)c2ccccc2n1Cc1ccccc1 | inactive
39 | O=C(CCl)N1c2ccccc2SCC1c1ccccc1 (stereo not given) | inactive
40 | COc1ccc(COC(=O)c2n[nH]c3ccccc23)cc1F | inactive
41 | CC(=O)N(\C=C/C=C/C=C1\Sc2ccccc2C1=O)c1ccccc1 | inactive
42 | CCSc1nc2c(cnn2-c2ccccc2)c(=O)n1N | inactive
43 | Nc1c(-c2ccc(Cl)cc2)nnn1-c1ccccc1 | inactive
44 | COc1cc2c(cc1OC)C(SC)=NC1(CCCC1)C2 | inactive
45 | CN(C)c1ccc(/C=C(\C#N)c2ccccn2)cc1 | inactive
46 | N=c1n(CC(=O)c2ccc([N+](=O)[O-])cc2)c2ccccc2n1Cc1ccccc1Cl | inactive
47 | Cc1ccccc1C(=O)O/N=C(\N)c1ccc([N+](=O)[O-])cc1 | inactive
48 | O=C(C[n+]1cccc2ccccc21)c1ccc([N+](=O)[O-])cc1 | inactive
49 | Cc1ccccc1Cn1c(=N)n(CC(=O)c2ccc([N+](=O)[O-])cc2)c2ccccc21 | inactive
50 | O=C(/C=C/NNC(=O)c1ccccc1)c1ccc([N+](=O)[O-])cc1 | inactive

Row | SMILES | outcome
51 | CCN1CCN(/C=N/c2nc3c(s2)CCCC3)CC1 | inactive
52 | CC(Oc1cccc(Br)c1)C(=O)NNC(=O)c1ccccn1 (stereo not given) | inactive
53 | Cc1cnn(C(=S)NCCc2ccccc2)c1 | inactive
54 | O=C(Cn1cnc2c(oc3ccccc32)c1=O)c1ccccc1 | inactive
55 | CCCCOC(=O)c1[nH]c(C)c(C(=O)OC)c1C | inactive
56 | CCOC(=O)c1c(NC(C)=O)sc2c(OCC(O)CNC(C)(C)C)c(Br)ccc12 (stereo not given) | inactive
57 | CC(/C=N/NC(=O)c1cc(-c2ccncc2)nc2ccccc12)=C\c1ccco1 | inactive
58 | O=C(CCC1CCCN(C(=O)c2cc3ccccc3o2)C1)NCc1ccc(F)c(F)c1 (stereo not given) | inactive
59 | COC(=O)[C@@H](C)NC(=O)c1ccc2oc(CCc3ccccc3)nc2c1 | inactive
60 | COC(=O)[C@@H]1C[C@]2(OC(=O)c3ccccc3)C=CC(=O)C[C@@H]2N1C(=O)OCc1ccccc1 | inactive
61 | O=C1CN(c2ccccc2)C(=S)N1C(=O)c1ccccc1 | inactive
62 | COC(=O)c1ccc(-n2c(C)cc(C(=O)CCl)c2C)cc1 | inactive
63 | Cc1cc(C(=O)COc2cccnc2[N+](=O)[O-])c(C)n1-c1ccccc1 | inactive
64 | COc1ccc2oc3ccc(OC)cc3c(=O)c2c1 | inactive
65 | Cc1cc(-n2c(C)cc(C(=O)CCl)c2C)no1 | inactive
66 | Cc1cc(C(=O)CCl)c(C)n1CCc1ccc(F)cc1 | inactive
67 | CC(C)(C)c1ccc(-c2noc(CCC(=O)NCC3CCCO3)n2)cc1 (stereo not given) | inactive
68 | Cc1cc(NCCCn2ccnc2)n2ncc(-c3ccccc3)c2n1 | inactive
69 | O=C(NCc1ccco1)c1ccc(COCC(F)(F)F)cc1 | inactive
70 | COc1ccc(S(=O)(=O)Nc2ccc(O)c3ccccc23)cc1 | inactive
71 | O=[N+]([O-])c1ccccc1OCCOc1ccccc1[N+](=O)[O-] | inactive
72 | CCOc1ccc(/C=C2\SC(=S)N(CCC(=O)O)C2=O)cc1 | inactive
73 | CCOC(=O)CSc1nc2cc(OCC)ccc2cc1C#N | inactive
74 | CCOC(=O)c1sc(NC(=O)Nc2ccc(Cl)cc2)nc1C | inactive
75 | CCOC(=O)CSC1=NC(=O)/C(=C\c2ccc(OC(C)=O)cc2)S1 | inactive
